# PubChem BioAssay AID651564 (Sanford-Burnham Center for Chemical Genomics, 2012)
# The list shows a part of the results. A number with no mark means an inactive call. Active and inactive are the calls of the source. Cut-off read from the data, not from the text of the source: active = IC50 below about 80 µM; inactive = the rest.
# Assay: isolated mitochondria fluorescence counter-assay – biochemical, uHTS hits, counter-screen for MPTP inhibitor project, dose response (AID 651564)
# Details: isolated mitochondria counterscreen, fluorescence read-out
row,SMILES,IC50
1,CCCC(C(=O)OCCN(CC)CC)(c1ccccc1)c1ccccc1,77.1 µM (active)
2,COCCn1c(CN2CCC(Cc3ccccc3)CC2)nc2c1c(=O)n(C)c(=O)n2C,5.73 µM (active)
3,O=C(c1ccc(Cl)cc1)c1ccc(OCC(O)CN2CCCCC2)cc1 (centres undefined),34.8 µM (active)
4,O=C(Nc1cccc(-c2cccc(Cl)c2)c1)C1CCN(C2CCC2)CC1,33.6 µM (active)
5,CCCCCCCCCCCCN1C(=O)CSC1c1cccnc1 (centres undefined),12 µM (active)
6,Brc1ccc(CSc2ccc(-c3ccco3)nn2)cc1,> 80 µM
7,CCCCc1nc(NCCN)c(C#N)c2c1CSC(C)(C)C2,> 80 µM
8,Cc1ccc2c(c1)C1CN(C)CCC1N2S(=O)(=O)c1ccc(Oc2ccc([N+](=O)[O-])cc2)cc1 (centres undefined),> 80 µM
9,CCCCOc1ccc(CSC(=N)N)cc1[N+](=O)[O-],> 80 µM
10,Cc1cc(C)c(NC(=O)C[N+](C)(C)CC(O)COc2cccc3ccccc23)c(C)c1 (centres undefined),47.5 µM (active)
11,N=c1n(Cc2ccc(Cl)cc2)c2ccccc2n1CC(O)c1ccco1 (centres undefined),13.1 µM (active)
12,C[C@@H](CN1CCC[C@H]1CN1C(N)=NC[C@@H]1Cc1ccccc1)N1C[C@@H](Cc2ccccc2)N(CCCC2CCCC2)C1=N,16.3 µM (active)
13,O=C(COC(=O)c1ccccc1NC(=O)c1ccco1)Nc1ccc2c(c1)OC(F)(F)O2,10.7 µM (active)
14,O=C(Nc1cccc(C(F)(F)F)c1)c1ccc(N2CCNCC2)c([N+](=O)[O-])c1,> 80 µM
